The record followed here is PubChem BioAssay AID429 (Emory University Molecular Libraries Screening Center, 2006).

About 220 (0.34%) of roughly 64,000 compounds were called active. Only a selection was taken, and actives are over-represented in it overall. Values without a mark were called inactive.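 The calls were made as follows: active = inhibition above 50%; inactive = the rest.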

The target of the test is Heat shock protein HSP 90-alpha (Homo sapiens) (UniProt P07900). The test is described as follows: tumor Hsp90 inhibitors, primary screen, cell lysate, fluorescence polarization, NCI-N417 lysate (AID 429).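 Also: 0% = tracer plus lysate wells and 100% = tracer alone without lysate.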 Particulars: NCI-N417 lysate Hsp90, Cy3B-geldanamycin FP displacement; at 30 µM; hits give high values.
For the compound `Cc1ccc(C(c2sc3nc(C)nn3c2O)N2CCN(c3ccc(F)cc3)CC2)cc1` (stereo not drawn), the inhibition is 2.37%. The result for `COc1cc(C(=O)Nc2oc(-c3ccccc3)c(-c3ccccc3)c2C#N)cc(OC)c1OC` reads 1.74%; that for `O=C(OCC(=O)c1cccs1)C1=COCCO1`, -6.24%. With `Cc1ccc(NC(=O)CS(=O)CC(=O)N(c2ccccc2)C(C)C(=O)NC2CCCC2)cc1` (stereo not drawn) the figure was -0.1%; with `O=C(Nc1ccc(NC(=O)c2cccs2)cn1)c1ccco1`, -0.15%; with `Cc1cc(Cl)c(S(=O)(=O)NCC2CCCO2)cc1OCC(N)=O` (stereo not drawn), -4.41%. With `CC(C)(Oc1ccc(C2CC2(Cl)Cl)cc1)C(=O)O` (stereo not drawn) the figure was 1.49%.

In the case of `CC(C)C(c1nnnn1C1CCCC1)N1CCN(c2ccccc2F)CC1` (stereo not drawn), the inhibition is -0.85%. With `O=C1[C@@H]2C(Cc3ccc(O)cc3)NC3(C(=O)Nc4ccc(F)cc43)[C@@H]2C(=O)N1c1ccc(F)cc1` (stereo partly drawn) the figure was -5.22%; with `OC[C@H]1O[C@@H](n2cnc3c(N[C@H]4CC5CCC4C5)ncnc32)[C@H](O)[C@@H]1O` (stereo partly drawn), -1%; with `Cc1noc(C)c1S(=O)(=O)N(CC(=O)Nc1ccc2c(c1)OCCO2)c1ccc(C(C)C)cc1`, -1.54%.

In the case of `CC(C)(C)NCC(O)COc1cccc2[nH]c(=O)[nH]c12` (stereo not drawn), the inhibition is -2.65%. The result for `CC(=O)c1ccc(-n2nnnc2SCC(=O)N2CCN(C(=O)c3ccco3)CC2)cc1` reads -0.68%; that for `C=CCn1c(N)c(S(=O)(=O)c2cccs2)c2nc3ccccc3nc21`, -4.06%; that for `CCC(=O)Nc1cccc(NC(=O)CSc2nnc(-c3ccc(NS(C)(=O)=O)cc3)n2C)c1`, -0.45%. With `CCCCSc1nnc(-c2ccc(NC(=O)CC)cc2)n1C` the figure was -0.77%; with `O=C(O)C1CCCN(CCC=C(c2ccccc2)c2ccccc2)C1` (stereo not drawn), 0.96%. With `Cc1ccc(C2(c3ccc(C)cc3)NC(=O)N(Cc3c(C)noc3C)C2=O)cc1` the figure was 1.01%.

Consider `CSCCC(Nc1nc2ccccc2s1)C(=O)O` (stereo not drawn), for which the inhibition was 2.67%. The result for `O=c1nc2s/c(=C\c3ccco3)c(=O)n2nc1Cc1ccccc1` reads -6.3%. Consider `Oc1cc2c(cc1O)CN(C(=S)NCCc1ccc(Cl)cc1)CCC2`, for which the inhibition is 77.6% (active). With `CCOc1ccccc1C1CC(c2ccccc2)Nc2nc(N)nn21` (stereo not drawn) the figure was 0.5%; with `CC(C)NS(=O)(=O)c1ccc(OCC(=O)Nc2ccc3c(c2)OCCO3)cc1`, -7.01%; with `Cc1ccc(C(=O)O)cc1S(=O)(=O)NCC1CCCO1` (stereo not drawn), 77.4% (active). On to `COc1ccccc1OCCOc1ccc(/C=N/n2cnnc2)cc1`, for which the inhibition is -1.96%. With `CC(C)(C)c1ccc(NC(=O)NCc2ccco2)cc1` the figure was -5.65%; with `CCOC(=O)C1CCN(C(=O)COc2cc(C)c(Br)c(C)c2)CC1`, -0.95%. With `C[C@H](NC(=O)NCCc1ccccc1)C(=O)O` the figure was 1.74%. The result for `CCSc1nc2c(c(=O)[nH]1)C(c1cccnc1)C(C(=O)OC(C)C)=C(C)N2` (stereo not drawn) reads -0.2%.

With `COc1ccccc1NC1=NC(c2ccc(Cl)cc2)N=C(N)N1` (stereo not drawn), the inhibition was 1.36%. The result for `N#CC1=C(N)Oc2n[nH]c(CSc3ccccc3)c2C12C(=O)Nc1ccccc12` (stereo not drawn) reads -11.3%; that for `CCCC(=O)N1CCc2[nH]c3ccccc3c2C1`, -3.78%. As to `CN(c1ccccc1)c1ccc(/C=c2\s/c(=C(/C#N)C(=O)C(C)(C)C)n(Cc3ccco3)c2=O)cc1`, the inhibition is 50.6% (active). With `CCOC(=O)C1CCCN(Cc2nc(N)nc(Nc3ccc(C)cc3)n2)C1` (stereo not drawn) the figure was -6.1%; with `O=C(CC1CCCCC1)Nc1c2c(nn1-c1ccc(F)cc1)CS(=O)(=O)C2`, -1.94%. Take `COc1cc(NC(C)CCCNC(C)C)c2ncccc2c1` (stereo not drawn): the inhibition is 95.6% (active). The result for `COc1ccccc1NC(=O)CSc1nnc(Cn2nnc(-c3ccccc3)n2)n1-c1ccccc1` reads 2.15%; that for `CCCCCC(O)c1cccc(OCc2ccc3ccccc3n2)c1` (stereo not drawn), 5.96%; that for `O=C(CCC(=O)c1cccs1)NCc1ccccc1`, -2.27%. With `CC1OC2C(OC1C)N(S(C)(=O)=O)CCN2S(C)(=O)=O` (stereo not drawn) the figure was -2.81%; with `O=C(c1ccco1)N1CCN=C1SCc1cccc(Cl)c1`, -5.15%.

For `CC(C)C[C@H](NC(=O)[C@H](O)[C@H](N)Cc1ccccc1)C(=O)O`, the inhibition was -2.1%. The result for `CC(=O)c1c(C)c[nH]c1C` reads 3.14%; that for `O=C(NCc1cn2ccsc2n1)Nc1cccc(Cl)c1`, -4.35%; that for `CC1Cc2ccccc2N1C(=O)CSc1nnc(-c2ccc(S(=O)(=O)N3CCCCC3)cc2)o1` (stereo not drawn), -0.41%. With `Nn1c(SCC(=O)NC(=O)NC2CCCC2)nnc1-c1ccccc1F` the figure was -5.58%; with `CNc1ncnc2c1ncn2[C@@H]1O[C@H](CO)[C@H](O)C1O` (stereo partly drawn), -3.44%; with `Cc1cc2c(cc1C)NC(c1ccccn1)C1=C(CC(C)(C)CC1=O)N2` (stereo not drawn), 0.74%. With `O=C(O)c1cscn1` the figure was -1.54%; with `CCOC(=O)CSC1=C(C#N)C(c2sccc2C)CC(=O)N1` (stereo not drawn), -2.64%. In the case of `CC1CCCN(C(=O)c2ccc3c(c2)C(=O)N(CCC2=CCCCC2)C3=O)C1` (stereo not drawn), the inhibition is -1.14%. The result for `Oc1ccc(Cl)cc1/C=N/c1nc2ccccc2[nH]1` reads 1.09%. Take `CCCC(C(=O)NCc1ccco1)N(C(=O)CNS(=O)(=O)c1ccccc1)C1CCCC1` (stereo not drawn): the inhibition was -1.3%. Regarding `COc1ccc(-c2nnn(Cc3nc(N)nc(N4CCCCC4)n3)n2)cc1`, the inhibition is 2.3%. With `O=C(O)CCC(=O)NCc1ccc2[nH]c3c(c2c1)CCCC3` the figure was 62.8% (active); with `Cc1noc(C)c1C(=O)NC(C)c1ccc2c(c1)OCO2` (stereo not drawn), -9.41%. The result for `CC12CCC(C(=O)N(CCC#N)CCC#N)(CC1=O)C2(C)C` (stereo not drawn) reads -2.19%; that for `Cc1cc(C)c2nc(N3CCCC3)c(C#N)cc2c1`, 4.01%.
